NR2F2 inh: NR2F2 transcriptional activity inhibitors, primary screen, cell-based, luciferase reporter, HEK293T, luminescence; COUP transcription factor 2 (Homo sapiens), P24468; HEK293T NGFI-A luciferase reporter; inhibition, % at 8.6 µM; 0.7% of 370,000 active;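 active means inhibition above a per-plate cutoff, mean inhibition of test wells between control levels plus 3 SD, cut at about 38% in these data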;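 further: cells cotransfected with COUP-TFII expression vector driving the NGFI-A reporter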
GalR3 antagonist: GalR3 antagonists in HEK293 cells, primary screen, cell-based, fluorescence readout; HEK293 GalR3-CNG cAMP membrane potential fluorescence; galR3 body fused to GalR1 C-terminus; 0.44% of 360,000 active; inhibition, % at 3 µM; AID 651719, 2012;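 active means inhibition above the screen-wide average plus 3 SD, cut at about 13% in these data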;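 further: forskolin and galanin both at EC90 stimulate the cells; cAMP rise reported by CNG channel membrane potential dye signal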
SRC1 inh: SRC1 coactivator transcriptional activity inhibitors, primary screen, cell-based, luminescence; Nuclear receptor coactivator 1 (Homo sapiens), Q15788; HEK293 GAL4-SRC1 luciferase reporter; inhibition, % at 3.6 µM; 0.12% of 360,000 active; AID 588354, 2011;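 active means inhibition above the campaign mean plus 3 SD, with each screening campaign given its own cutoff, cut at about 60% in these data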
NCOA2 inhibitor: inhibition of GAL4-SRC2 driven luciferase reporter, primary screen, SRC2 inhibitor project, cell-based, luminescence; Nuclear receptor coactivator 2 (Homo sapiens), Q15596; HEK293 GAL4-SRC2 luciferase reporter; inhibition, % at 9 µM; 0.17% of 370,000 active; AID 651957, 2012;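 active means inhibition above the mean inhibition of all tested compounds plus 3 SD, set per campaign, cut at about 52% in these data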
LRH-1 inv ag: LRH-1 (NR5A2) inverse agonists, primary screen, cell-based, luminescence, HEK293T, StAR-luciferase reporter | LRH-1 transfected, 24 h | AID 602396, 2012 | Nuclear receptor subfamily 5 group A member 2 (Homo sapiens), O00482 | inhibition, % at 3.6 µM | 0.13% of 360,000 active;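 active means inhibition above the mean inhibition of all tested compounds plus 3 SD, cut at about 73% in these data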
SRC3 inh: SRC3 coactivator transcriptional activity inhibitors, primary screen, cell-based, luminescence; Nuclear receptor coactivator 3 (Homo sapiens), Q9Y6Q9; AID 588352, 2011; HEK293 GAL4-SRC3 luciferase reporter; 0.17% of 360,000 active; inhibition, % at 3.6 µM;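 active means inhibition above a per-campaign cutoff, the mean of all compounds plus 3 SD, cut at about 60% in these data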;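 further: higher means less SRC3-driven luciferase light from the GAL4 reporter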
A number is an active result. The list is not random: actives were taken first. Their share in the collection is about 1.1%.

How did CC(=O)O[C@H]1[C@H]2O[C@]23[C@@H]2CC[C@]4(O)C[C@@H](O)CC[C@]4(C)C2CC[C@]3(C)[C@H]1c1ccc(=O)oc1 (some centres not stated) do in these assays?
SRC1 inh: 86; LRH-1 inv ag: 100; SRC3 inh: 89

How did C[C@H]1CCC/C=C/C2C[C@H](O)CC2[C@H](O)/C=C/C(=O)O1 (some centres not stated) do in these assays?
SRC1 inh: inactive; LRH-1 inv ag: 89; SRC3 inh: 67

What do the screens show for `Cc1ccc(C[n+]2c(-c3ccc(C)cc3)cc(-c3ccc(C)cc3)cc2-c2ccc(C)cc2)cc1`?
SRC1 inh: 68; LRH-1 inv ag: 95; SRC3 inh: 83

Results for CC1(C)C(C(=O)N2CCN(c3ccc(Cl)cc3)CC2)C1(C)C ?
NR2F2 inh: inactive; GalR3 antagonist: inactive; SRC1 inh: inactive; NCOA2 inhibitor: inactive; LRH-1 inv ag: inactive; SRC3 inh: inactive

What do the screens show for `CC12CCC(O)CC1CCC1C2CCC2(C)C(C3=CC(=O)OC3)C(O)CC12O` (configuration not stated)?
NR2F2 inh: 51; GalR3 antagonist: inactive; SRC1 inh: inactive; NCOA2 inhibitor: inactive; LRH-1 inv ag: 86; SRC3 inh: 67

What do the screens show for `COC(=O)C1CN(C#N)N(c2ccc(Cl)cc2)C12c1ccccc1-c1ccccc12` (configuration not stated)?
SRC1 inh: inactive; LRH-1 inv ag: inactive; SRC3 inh: 73

What do the screens show for `CC(C)C(C(=O)NC(C)(C)C)N1C(=O)CN=C(c2ccccc2)c2ccccc21` (configuration not stated)?
NR2F2 inh: inactive; NCOA2 inhibitor: inactive

Results for C=C1C(=O)O[C@@H]2C[C@@H](C)[C@@H]3C4OC4C(=O)[C@@]3(C)[C@@H](O)[C@H]12 (some centres not stated) ?
NR2F2 inh: 68; GalR3 antagonist: inactive; SRC1 inh: inactive; NCOA2 inhibitor: 78; LRH-1 inv ag: inactive; SRC3 inh: inactive

How did C=C1C(=O)O[C@H]2[C@H]1[C@H](OC(=O)CC(=O)O[C@@H]1C[C@@H](C)[C@@H]3C=CC(=O)[C@@]3(C)[C@H]3OC(=O)C(=C)[C@H]13)C[C@@H](C)[C@H]1C=CC(=O)[C@]12C do in these assays?
NR2F2 inh: inactive; GalR3 antagonist: inactive; SRC1 inh: inactive; NCOA2 inhibitor: inactive; LRH-1 inv ag: inactive; SRC3 inh: inactive

What do the screens show for `COc1ccc([C@@H]2C[C@H]3[C@@H](CN2)CON3C)cc1`?
NR2F2 inh: inactive; NCOA2 inhibitor: inactive

How did CCOC(=O)CC[C@@H]1CC[C@]2(CCCN(Cc3cccnc3)C2)O1 do in these assays?
NR2F2 inh: inactive; NCOA2 inhibitor: inactive

What do the screens show for `Cc1cc(N2CCNC[C@H]2C)ccc1N1CC[C@H](O)C1`?
NR2F2 inh: inactive; GalR3 antagonist: inactive; NCOA2 inhibitor: inactive

What do the screens show for `CC(NC(=O)OC1CC2CCC1(C)C2(C)C)P(=O)(Oc1ccccc1)Oc1ccccc1` (configuration not stated)?
NR2F2 inh: inactive

How did C[C@H]1CCC[C@H](O)CCCCCc2cc(O)cc(O)c2C(=O)O1 do in these assays?
NR2F2 inh: inactive; GalR3 antagonist: inactive; SRC1 inh: inactive; NCOA2 inhibitor: inactive; LRH-1 inv ag: inactive; SRC3 inh: inactive

What do the screens show for `C=C1C(=O)OC2CC(C)C3C=CC(=O)C3(C)C(O)C12` (configuration not stated)?
SRC1 inh: inactive; LRH-1 inv ag: 81; SRC3 inh: inactive

Results for C[C@H]1[C@@H](OS(=O)(=O)O)C[C@@H]2C[C@H]([C@@H](O)c3cc(=O)[nH]c(=O)[nH]3)NC3=NC[C@H]1N32 ?
SRC1 inh: inactive; LRH-1 inv ag: 99; SRC3 inh: inactive

How did CC12CC[C@H]3[C@@H](CCC4(O)C[C@H](O)CCC34/C=N/NC(=O)Cc3ccccc3)C1(O)CCC2C1=CC(=O)OC1 (some centres not stated) do in these assays?
NR2F2 inh: inactive; GalR3 antagonist: inactive; SRC1 inh: inactive; NCOA2 inhibitor: inactive; LRH-1 inv ag: inactive; SRC3 inh: inactive

What do the screens show for `Cc1ccc(-c2cc(-c3ccc(C)cc3)[n+](-c3ccc(C(=O)O)cc3)c(-c3ccc(C)cc3)c2)cc1`?
NR2F2 inh: inactive; GalR3 antagonist: inactive; SRC1 inh: inactive; NCOA2 inhibitor: inactive; LRH-1 inv ag: inactive; SRC3 inh: inactive

Results for N#CCC[C@@H]1CC[C@]2(CCCN(Cc3ccccn3)C2)O1 ?
NR2F2 inh: inactive; NCOA2 inhibitor: inactive

How did CCCC[C@@H](C)C[C@@H](C)C(=O)N(C)[C@@H](CC(C)C)C(=O)N[C@H](C(=O)N(C)[C@H](C(=O)N1C[C@@H](O)C[C@H]1C(=O)N1C(=O)C=C[C@@H]1C)C(C)C)C(C)OC(C)=O (some centres not stated) do in these assays?
SRC1 inh: inactive; LRH-1 inv ag: 75; SRC3 inh: inactive

Results for C=C1C(=O)O[C@H]2C[C@@H](C)[C@@H]3C=CC(=O)[C@@]3(C)C[C@H]12 ?
NR2F2 inh: inactive; GalR3 antagonist: inactive; NCOA2 inhibitor: 72

How did CC=CC(C)=CC(C)C(=O)CC(O)CC1CC(=O)NC(=O)C1 (configuration not stated) do in these assays?
NR2F2 inh: 39; GalR3 antagonist: inactive; SRC1 inh: inactive; NCOA2 inhibitor: inactive; LRH-1 inv ag: inactive; SRC3 inh: inactive

What do the screens show for `C=C1C(=O)C(C)=C2C(=O)N3Cc4[nH]c5ccccc5c4CC3(C(=O)OC)C12` (configuration not stated)?
NR2F2 inh: inactive; NCOA2 inhibitor: inactive

How did COc1ccc(-[n+]2c(-c3ccccc3)cc(-c3ccc(C)cc3)cc2-c2ccccc2)cc1 do in these assays?
NR2F2 inh: 77; GalR3 antagonist: inactive; SRC1 inh: 66; NCOA2 inhibitor: inactive; LRH-1 inv ag: 86; SRC3 inh: 79

What do the screens show for `C[N+]1=C(N)NC2=C3CCCCC3ONC2C1` (configuration not stated)?
NR2F2 inh: inactive

What do the screens show for `COC(=O)C1=C[C@H]([C@@H](C)[C@H](OC)c2ccccc2Br)[C@@H]2[C@H]1c1ccccc1N2C`?
NR2F2 inh: inactive; NCOA2 inhibitor: inactive

Results for CCCC(=O)N1c2ccc(Cl)cc2C(c2ccccc2)=NCC1C(=O)NC(C)(C)C (configuration not stated) ?
NR2F2 inh: inactive; NCOA2 inhibitor: inactive

Compound activity (PubChem)
